PubChem BioAssay AID623996 (NMMLSC, 2012)
Entries with a potency or affinity are not part of this list. The source made the active and inactive calls.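 How the source made its calls: active means fitted concentration giving half the maximal Nile Red retention below 100 µM; inactive means the rest.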

Target: Multidrug resistance protein CDR1 (Candida albicans) (UniProt P43071)
Assay: CaCdr1 efflux pump inhibitor potency, dose response, singleplex, Cherry Pick2 set (AID 623996)
Settings: S. cerevisiae AD/CaCDR1, Nile Red efflux inhibition, flow cytometry; series mostly up to 100 µM; efflux inhibition response: at the top concentration

Sequence of Multidrug resistance protein CDR1 (Candida albicans) (P43071 whole entry, looked up): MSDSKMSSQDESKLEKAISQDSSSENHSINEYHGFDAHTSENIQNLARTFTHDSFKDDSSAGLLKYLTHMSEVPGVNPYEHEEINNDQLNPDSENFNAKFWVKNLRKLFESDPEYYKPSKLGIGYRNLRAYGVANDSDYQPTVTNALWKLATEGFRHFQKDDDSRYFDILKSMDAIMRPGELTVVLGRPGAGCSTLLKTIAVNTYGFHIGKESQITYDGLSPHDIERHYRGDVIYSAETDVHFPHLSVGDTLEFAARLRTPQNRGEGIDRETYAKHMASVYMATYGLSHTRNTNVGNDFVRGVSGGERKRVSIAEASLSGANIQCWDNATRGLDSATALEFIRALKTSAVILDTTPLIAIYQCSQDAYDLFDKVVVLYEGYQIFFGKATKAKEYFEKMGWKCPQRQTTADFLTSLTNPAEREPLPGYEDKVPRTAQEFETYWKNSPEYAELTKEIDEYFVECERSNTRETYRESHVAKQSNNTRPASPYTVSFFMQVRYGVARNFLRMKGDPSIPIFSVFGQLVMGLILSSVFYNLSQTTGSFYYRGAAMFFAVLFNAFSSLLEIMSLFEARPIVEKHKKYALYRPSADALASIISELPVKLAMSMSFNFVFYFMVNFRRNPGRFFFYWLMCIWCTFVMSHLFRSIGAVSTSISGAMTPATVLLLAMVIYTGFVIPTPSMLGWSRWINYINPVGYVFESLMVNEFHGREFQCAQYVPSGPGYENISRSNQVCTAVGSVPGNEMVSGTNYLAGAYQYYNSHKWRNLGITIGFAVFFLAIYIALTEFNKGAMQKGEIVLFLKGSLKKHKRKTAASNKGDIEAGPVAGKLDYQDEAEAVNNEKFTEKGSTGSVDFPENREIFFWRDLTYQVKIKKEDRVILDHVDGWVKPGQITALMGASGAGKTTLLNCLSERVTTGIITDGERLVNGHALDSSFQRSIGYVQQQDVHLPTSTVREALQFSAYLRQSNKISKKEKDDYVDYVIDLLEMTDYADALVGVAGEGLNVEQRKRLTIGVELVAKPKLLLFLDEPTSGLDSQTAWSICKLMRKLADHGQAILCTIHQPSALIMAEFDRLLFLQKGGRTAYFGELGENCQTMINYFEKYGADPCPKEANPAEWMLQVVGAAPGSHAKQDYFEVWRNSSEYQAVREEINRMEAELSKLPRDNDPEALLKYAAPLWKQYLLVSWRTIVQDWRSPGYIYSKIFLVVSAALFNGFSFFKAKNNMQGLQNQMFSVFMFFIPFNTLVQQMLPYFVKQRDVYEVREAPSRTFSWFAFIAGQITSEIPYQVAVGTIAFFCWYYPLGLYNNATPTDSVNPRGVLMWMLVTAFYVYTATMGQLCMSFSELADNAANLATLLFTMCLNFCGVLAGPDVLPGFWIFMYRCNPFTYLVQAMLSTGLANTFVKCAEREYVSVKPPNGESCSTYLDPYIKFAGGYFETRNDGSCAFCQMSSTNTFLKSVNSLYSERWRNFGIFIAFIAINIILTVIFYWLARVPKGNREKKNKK

Compound | efflux inhibition response
CCC(Cc1ccccc1)OC(=O)c1ccccc1C(=O)O (stereo unspecified) | -2.73% (inactive)
O=C(C1CCC(CNc2nc(=S)[nH]c3ccccc23)CC1)N1CCN(c2ccc(F)cc2)CC1 (stereo unspecified) | -0.38% (inactive)
O=C(C1CCCN(c2ncnc3c2nc2n3CCCCC2)C1)N1CCN(c2ccccc2)CC1 (stereo unspecified) | -1.77% (inactive)
CCCCCCCCCC[N+](C)(C)CC/C=C1/c2ccccc2Sc2ccc(Cl)cc21 | 164% (inactive)
CCCCN1Cc2cc(C(=O)c3cc(OC)ccc3O)cnc2NC1=O | -3.22% (inactive)
NC1=NC[C@@H](Cc2ccc(O)cc2)N1CCCCC1CCCCC1 | -2.59% (inactive)
COc1ccc(C2CC(c3ccccc3C(F)(F)F)=NN2c2ccc(S(N)(=O)=O)cc2)cc1 (stereo unspecified) | 30.5% (inactive)
Cc1cccc(C2CC(c3ccccc3)=NN2c2ccc(S(N)(=O)=O)cc2)c1 (stereo unspecified) | -1.16% (inactive)
CCCCCc1cc(=O)oc2c(C(CCN3CCCC(C)C3)c3ccc(N(C)C)cc3)c(OC)cc(OC)c12 (stereo unspecified) | -0.75% (inactive)
CCN(CC)CCC(c1ccc(N(C)C)cc1)c1c(OC)cc(OC)c2ccc(=O)oc12 (stereo unspecified) | -1.39% (inactive)
N#CC(C(=O)NCc1ccccc1)c1nc2ccccc2nc1N1CCCC1 (stereo unspecified) | -3.17% (inactive)
O=C(NC1CCCc2c1cnn2-c1ccccc1F)c1ccccn1 (stereo unspecified) | -0.24% (inactive)
NS(=O)(=O)c1ccc(N2N=C(c3ccccc3)CC2c2ccc(F)cc2)cc1 (stereo unspecified) | 2.86% (inactive)
Cc1ccc(CNC(=O)C2CCC(CNc3nc(=S)[nH]c4ccccc34)CC2)cc1 (stereo unspecified) | -0.52% (inactive)
CC(C)C(=O)N1CCC2(CC1)Oc1ccc(F)cc1C(=O)C21CC(c2ccc(Cl)cc2)=NO1 (stereo unspecified) | 86.8% (inactive)
O=C(c1ccc2c(c1)OCO2)N1CCC2(CC1)Oc1ccc(F)cc1C(=O)C21CC(c2ccc(Cl)cc2)=NO1 (stereo unspecified) | 26.2% (inactive)
